Source: PubChem BioAssay AID1053188 (Broad Institute, 2014)
“And” between values parts separate entries of the source, which are not always exact repeats. Equal entries are not always repeated. The campaign covered roughly 83,000 compounds. About 780 (0.94%) were called active.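 How the source made its calls: active means mean inhibition of at least 50% with a set share of replicates also reaching that level; inconclusive means no clear call, values can overlap the other calls; inactive means the rest.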 This excerpt belongs to a sample that is enriched for actives. Some structures have more than one record in an assay (separate samples or runs), and their calls can disagree.

Assay: CD40 pathway blockade in BL2 B cells – cell-based, luciferase reporter, single point, primary screen (AID 1053188);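 further: 0% = neutral control wells and 100% = IKK inhibitor VII at 50 µM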
Conditions: BL2 NF-kB luciferase reporter, CD40L-induced, 4 h, stronger effect = higher value; at 10 µM unless noted

SMILES	inhibition
O=C(COC(=O)c1ccc(Oc2ccccc2)cc1)Nc1nnc(-c2ccccc2)o1	-10.4% (inactive)
Cc1ccc(S(=O)(=O)NCCC(=O)NCc2ccc(Cl)cc2)cc1C	0.373% (inactive)
CC(C)NC(=O)N(C)C[C@H]1Oc2ccc(NS(C)(=O)=O)cc2C(=O)N(C)C[C@@H]1C	0.384% (inactive)
O=C(C1CCCCC1)N1C[C@@H]2N[C@H](C1)C2c1ccc(-c2cccc(F)c2)cc1 (stereo not given in full)	26.1% (inactive) and -22.9% (inactive)
COc1ccc(NC(=O)N2CCCC(c3nc(-c4ccc(F)cc4)no3)C2)cc1 (stereo not given)	-2.8% (inactive)
CN1CCC(N(C)C(=O)c2ccc(Cl)c(S(=O)(=O)Nc3ccc(Cl)cc3)c2)CC1	-2.41% (inactive)
CS(=O)(=O)Nc1ccc2c(c1)[C@H]1C[C@@H](CC(=O)NCCc3ccccc3)O[C@@H](CO)[C@H]1O2	-1.64% [at 25 µM] (inactive)
N#C[C@@H]1[C@H](c2ccccc2-c2ccccc2)[C@H](CO)N1c1ncc(-c2ccccc2)s1	-4.27% [at 25 µM] (inactive)
O=C(C[C@H]1C=C[C@@H](NC(=O)c2cnccn2)[C@H](CO)O1)NCc1ccccc1F	3.55% [at 25 µM] (inactive)
Cn1cnc(S(=O)(=O)N2C[C@@H]3N[C@H](C2)C3c2ccc(-c3ccccc3F)cc2)c1 (stereo not given in full)	52.9% [at 25 µM] (active) and 10.8% [at 25 µM] (inactive)
Cc1noc(C)c1S(=O)(=O)Nc1ccc2c(c1)C(=O)N([C@@H](C)CO)C[C@H](C)[C@@H](CN(C)C(=O)Nc1cccc3ccccc13)OCCCC[C@H](C)O2	48% [at 25 µM] (active)
C[C@@H]1C(=O)N[C@H](c2ccc3c(c2)OCO3)CC=CC[C@H](C)Oc2ccccc2C(=O)N1C (mixture of isomers)	3.83% [at 25 µM] (inactive)
Cc1cnc(NC(=O)c2ccccn2)s1	48.8% (active)
COc1ccccc1C(=O)NNC(=O)c1ccc(NC(=O)c2ccccc2)cc1	11.1% (inactive)
CS(=O)(=O)N1CCN(CC(=O)NC2CCCC2)CC1	4.72% (inactive)
O=C(CCC(=O)c1cccs1)NC1CCCCCC1	-60% (inactive)
O=C(Nc1nnc(C2CC2)s1)c1ccccn1	12.5% (inactive)
CCCNC(=O)c1ccc(Cl)c(Cl)c1	0.458% (inactive)
CS(=O)(=O)N1C[C@@H]2C(c3ccccc3)[C@H](C1)N2CC(F)(F)F (stereo not given in full)	8.84% (inactive) and 23.5% (inactive)
O=C(Nc1ccc([N+](=O)[O-])cc1)OCCc1ccccn1	-49.3% (inactive)
